Reference: PubChem BioAssay AID1159580 (chemical genetic matrix, 2015)
Where “and” joins values, the source holds several entries; their conditions need not be identical. Equal entries are not always repeated. About 2,000 (36%) of roughly 5,500 compounds were called active. Roughly 18% stayed inconclusive and do not appear here. Cut-off read from the data, not from the text of the source: active = normalized growth mostly below about 0.91 (no sharp cut-off); inconclusive = no clear call, values can overlap the other calls; inactive = mostly above about 0.92. The list shows a part of the results.

Experiment: chemical genetic growth profiling, strain panel (AID 1159580);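 note: tested at 20 µM; growth read once vehicle control cultures reached saturation at 30 °C; 1 = growth at the plate median or of vehicle wells; lower values mean less growth of the strain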
Settings: S. cerevisiae deletion strains, growth OD

Measured: normalized growth

CC(C)NCC(O)COc1cccc2[nH]ccc12 (centres undefined)
inactive: locus YAL013W, strain DEP1, hits give low values 1 and 0.99 | locus YAL021C, strain ccr4, hits give low values 1.01 | locus YAL026C, strain drs2, hits give low values 0.986 | locus YAL030W, strain snc1, hits give low values 0.982 | locus YAL040C, strain CLN3, hits give low values 0.983 and 0.988 | locus YBL061C, strain skt5, hits give low values 0.977 | locus YBR009C, strain hhf1, hits give low values 0.983 | locus YBR021W, strain FUR4, hits give low values 1.02 | locus YBR023C, strain chs3, hits give low values 0.979 | locus YBR171W, strain sec66, hits give low values 0.979 | locus YBR229C, strain ROT2, hits give low values 0.999 | locus YBR231C, strain swc5, hits give low values 0.986 | locus YBR279W, strain paf1, hits give low values 0.992 | locus YCL011C, strain gbp2, hits give low values 0.98 | locus YCL016C, strain dcc1, hits give low values 0.981 | locus YCL029C, strain bik1, hits give low values 0.993 | locus YCL061C, strain MRC1 (second series), hits give low values 0.998 and 0.999 | locus YCL061C, strain MRC1, hits give low values 0.984 | locus YCL069W, strain vba3, hits give low values 0.983 | locus YCR088W, strain abp1, hits give low values 0.983 | locus YDL005C, strain med2, hits give low values 0.988 | locus YDL035C, strain GPR1, hits give low values 0.993 | locus YDL040C, strain nat1, hits give low values 0.986 | locus YDL074C, strain BRE1, hits give low values 1 | locus YDL101C, strain DUN1, hits give low values 0.988 | locus YDL134C, strain PPH21, hits give low values 0.989 | locus YDL185W, strain tfp1, hits give low values 0.947 | locus YDL192W, strain arf1, hits give low values 0.974 | locus YDR001C, strain nth1, hits give low values 0.974 | locus YDR069C, strain doa4, hits give low values 0.976 | locus YDR101C, strain arx1, hits give low values 0.983 | locus YDR137W, strain rgp1, hits give low values 0.975 | locus YDR150W, strain NUM1, hits give low values 1 and 0.997 | locus YDR159W, strain sac3, hits give low values 0.955 | locus YDR162C, strain NBP2, hits give low values 0.995 | locus YDR195W, strain ref2 0.927 | locus YDR297W, strain sur2, hits give low values 0.988 | locus YDR318W, strain mcm21, hits give low values 0.977 | locus YDR334W, strain swr1, hits give low values 0.978 | locus YDR335W, strain msn5, hits give low values 0.983 | locus YDR363W, strain ESC2, hits give low values 0.991 and 0.993 | locus YDR388W, hits give low values 0.979 | locus YDR392W, strain spt3, hits give low values 0.902 | locus YDR502C, strain sam2, hits give low values 0.986 | locus YEL003W, strain gim4, hits give low values 0.988 | locus YEL037C, strain rad23, hits give low values 1.01 | locus YEL061C, strain CIN8 (second series), hits give low values 0.972 | locus YEL061C, strain CIN8, hits give low values 0.997 | locus YER002W, strain NOP16, hits give low values 0.987 and 1.02 | locus YER015W, strain faa2, hits give low values 0.989 | locus YER016W, strain bim1, hits give low values 0.979 | locus YER110C, hits give low values 0.978 | locus YER111C, strain swi4, hits give low values 0.983 | locus YER155C, strain BEM2 (second series), hits give low values 0.97 | locus YER155C, strain BEM2, hits give low values 0.994 | locus YER167W, strain BCK2, hits give low values 0.991 | locus YFR010W, strain ubp6, hits give low values 0.961 | locus YGL078C, strain dbp3, hits give low values 0.99 | locus YGL086W, strain mad1, hits give low values 0.999 | locus YGL167C, strain pmr1, hits give low values 0.976 | locus YGL173C, strain kem1, hits give low values 0.989 | locus YGL227W, strain vid30, hits give low values 0.977 | locus YGL240W, strain doc1, hits give low values 0.986 | locus YGL248W, strain PDE1, hits give low values 0.997 | locus YGL253W, strain hxk2, hits give low values 0.981 | locus YGR078C, strain PAC10, hits give low values 0.993 and 1.01 | locus YGR135W, strain pre9, hits give low values 0.989 | locus YGR229C, strain SMI1, hits give low values 1.01 | locus YGR252W, strain gcn5, hits give low values 1.16 | locus YHR013C, strain ard1, hits give low values 0.943 | locus YHR027C, strain rpn1, hits give low values 0.986 | locus YHR030C, strain SLT2, hits give low values 0.99 and 0.988 | locus YHR079C, strain IRE1 (second series), hits give low values 0.977 | locus YHR079C, strain IRE1, hits give low values 0.977 | locus YHR094C, strain hxt1, hits give low values 0.977 | locus YHR129C, strain ARP1, hits give low values 1 | locus YHR142W, strain chs7, hits give low values 0.997 | locus YHR200W, strain rpn10, hits give low values 0.978 | locus YIL066C, strain RNR3, hits give low values 0.999 | locus YIR030C, strain dcg1, hits give low values 0.991 | locus YJL092W, strain hpr5, hits give low values 0.979 | locus YJL095W, strain BCK1 (second series), hits give low values 0.984 | locus YJL095W, strain BCK1, hits give low values 1.01 and 0.997 | locus YJL115W, strain asf1, hits give low values 0.975 | locus YJL129C, strain trk1, hits give low values 0.997 | locus YJL134W, strain LCB3, hits give low values 0.984 | locus YJL154C, strain vps35, hits give low values 0.98 | locus YJL164C, strain tpk1, hits give low values 1 | locus YJL166W, strain qcr8, hits give low values 1.01 | locus YJL168C, strain set2, hits give low values 0.983 | locus YJL187C, strain SWE1 (second series), hits give low values 0.987 | locus YJL187C, strain SWE1, hits give low values 0.985 | locus YJR043C, strain POL32, hits give low values 1 | locus YJR066W, strain TOR1, hits give low values 0.94
